Source: PubChem BioAssay (NCI)
About 79,000 compounds went through this panel and 15% of them were active in at least one assay; those are over-represented in the sample as a whole. A number with no mark means an inactive call. Calls of active or inactive are those of the source. No stated cut-off is given here; in the data, active means growth inhibition above about 70%; inactive means the rest.

Tests used:
[1] = NCI Yeast Anticancer Drug Screen. Data for the rad50 strain (AID 155);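 further: 0% = growth of vehicle-only cultures of the same strain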; settings: S. cerevisiae rad50 strain growth inhibition, hits give high values
Summary of the method: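 Growth of the mutant yeast was measured after compound exposure and referenced to vehicle-treated cultures.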

[2] = NCI Yeast Anticancer Drug Screen. Data for the mec2-1 strain (AID 157); settings: S. cerevisiae mec2-1 strain, hits give high values
Summary of the method: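 Strain: mec2-1 (DNA repair/cell cycle alteration). Compound exposure, then growth measured; inhibition expressed relative to vehicle.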

[3] = NCI Yeast Anticancer Drug Screen. Data for the sgs1 mgt1 strain (AID 161);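 further: 0% = growth of cultures given vehicle only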; settings: S. cerevisiae sgs1 mgt1 strain, hits give high values
Summary of the method: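 Inhibition of yeast growth, normalised to vehicle-treated controls, is reported for a strain bearing genetic alterations in DNA damage repair.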

[4] = NCI Yeast Anticancer Drug Screen. Data for the cln2 rad14 strain (AID 165);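 further: 0% = growth equal to vehicle treated cultures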; settings: S. cerevisiae cln2 rad14 strain, hits give high values
Summary of the method: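 Compounds are applied to the cln2 rad14 yeast strain, and growth is then compared with that of vehicle-treated cultures to give inhibition.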

[5] = NCI Yeast Anticancer Drug Screen. Data for the bub3 strain (AID 167); settings: S. cerevisiae bub3 mutant strain, hits give high values
Summary of the method: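 Whole-cell yeast assay. The mutant strain was incubated with compounds, and growth inhibition was determined by comparison with vehicle-treated cells.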

[6] = NCI Yeast Anticancer Drug Screen. Data for the mlh1 rad18 strain (AID 175); settings: S. cerevisiae mlh1 rad18 strain growth inhibition, hits give high values
Summary of the method: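 Read-out is yeast growth inhibition, calculated against vehicle-only controls. The compound was applied to a strain engineered with DNA damage repair alterations.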

[7] = at 5.0 µM (retest, dose inferred, filed as 0.5)
[8] = at 50.0 µM (retest, dose inferred, filed as 5.0)

Structure (SMILES)	growth inhibition [1, 7]	growth inhibition [1, 8]	growth inhibition ([1]; at 50.0 µM)	growth inhibition [2, 7]	growth inhibition [2, 8]	growth inhibition ([2]; at 50.0 µM)	growth inhibition [3, 7]	growth inhibition [3, 8]	growth inhibition ([3]; at 50.0 µM)	growth inhibition [4, 7]	growth inhibition [4, 8]	growth inhibition ([4]; at 50.0 µM)	growth inhibition [5, 7]	growth inhibition [5, 8]	growth inhibition ([5]; at 50.0 µM)	growth inhibition [6, 7]	growth inhibition [6, 8]	growth inhibition ([6]; at 50.0 µM)
CCCCSc1n[nH]c(=O)nc1SC	-142%	88% (active)	47.1%	-63%	79% (active)	48.6%	-57%	83% (active)	46.5%	-56%	90% (active)	73.8% (active)	-64%	87% (active)	52.4%	-114%	94% (active)	50.9%
CC1=C(C(=O)Nc2cc(O)ccc2O)C(c2cccc([N+](=O)[O-])c2)C(C(=O)Nc2cc(O)ccc2O)=C(C)N1	-8%	20%	32.3%	-23%	6%	25.9%	-14%	15%	35.9%	-5%	12%	46.8%	-7%	0%	2.35%	-9%	20%	36.5%
O=CNc1ccc2c(c1)Cc1cc(NC=O)ccc1-2	-4%	81% (active)	91% (active)	-3%	25%	34.5%	18%	82% (active)	91.4% (active)	-34%	10%	-6.85%	2%	-9%	7.8%	14%	79% (active)	74.2% (active)
CC1CC(C)C(C)C(CO)C1 (configuration not stated)	8%	-3%	-22.4%	4%	-3%	-3.2%	-8%	-1%	-22.6%	-1%	-3%	40%	0%	4%	-0.05%	6%	-5%	-12.2%
CCCCCCCCCCCCCCCC[N+](C)(CCO)Cc1cnc[nH]1 (configuration not stated)	97% (active)	98% (active)	90.2% (active)	97% (active)	99% (active)	87.4% (active)	98% (active)	99% (active)	90.8% (active)	98% (active)	99% (active)	86.8% (active)	99% (active)	99% (active)	88% (active)	94% (active)	98% (active)	88.6% (active)
COc1cc(C2c3cc4c(cc3[C@@H](Nc3ccc5c(c3)OCCO5)C3COC(=O)[C@H]23)OCO4)cc(OC)c1O (some centres not stated)	96% (active)	93% (active)	85.2% (active)	97% (active)	94% (active)	91.2% (active)	99% (active)	99% (active)	87.3% (active)	98% (active)	99% (active)	85.8% (active)	98% (active)	99% (active)	87.2% (active)	95% (active)	90% (active)	88.8% (active)
Cc1nc(N2N=C(c3ccc(Cl)cc3)CCC2=O)sc1[N+](=O)[O-]	10%	85% (active)	85% (active)	13%	65%	86.5% (active)	-1%	71% (active)	83.7% (active)	12%	46%	82% (active)	10%	88% (active)	84% (active)	-12%	92% (active)	65.2%
CCN(CC)CCNCc1ccccc1	-157%	-178%	-7.3%	-49%	-57%	-1.15%	-64%	-67%	10.9%	-62%	-66%	38.7%	-70%	-86%	5.45%	-139%	-119%	1.8%
CC(=O)C(=Cc1ccc(C=C(C(C)=O)C(C)=O)cc1)C(C)=O	-1%	30%	45%	5%	40%	58.5%	11%	61%	58.5%	11%	8%	46.4%	-5%	30%	4.7%	22%	91% (active)	94.7% (active)
